From the OligoGym collection come the findings set out here.
Note: reference of the scale not given here.

In the first experiment the target is PDIA5. The experiment is described as follows: pooled miR-30 sensor sort-seq; sequence = guide strand. The note with it: shRNA.
TCAACTTTCATCTTCTTGCACA gave a sensor-assay potency score (higher = more potent) of -0.596.
The sequence TCAACCTTTTTGTCCTTCGGGC showed a sensor-assay potency score (higher = more potent) of -0.306.
On to TACTTTTCTGCGAACTTCCCAT, for which the sensor-assay potency score (higher = more potent) was -0.283.
TTCAACGTAGGAAACTCTGAGA had a sensor-assay potency score (higher = more potent) of -0.249.

Another experiment deals with PDLIM4. The description is as above. As to conditions: shRNA.
Regarding AGACAGTGTGAGGTGATCGTGG, the sensor-assay potency score (higher = more potent) is -1.1.
For TTGTGAGGGACTGGAAAGCGAG, the sensor-assay potency score (higher = more potent) is -1.61.
TCAGGATCGATGTGGATCCTGT returned a sensor-assay potency score (higher = more potent) of -1.13.
As to TGAGCTCTGTGCTCTCACCATT, the sensor-assay potency score (higher = more potent) is -1.16.
Take TCACTGCACATGAAGCACTCGG: the sensor-assay potency score (higher = more potent) is -0.799.
With TGCACATGAAGCACTCGGGATG, the sensor-assay potency score (higher = more potent) was -1.65.
Consider AAAGAAGTAACCACGCTGCTTG, for which the sensor-assay potency score (higher = more potent) was 0.146.
Still for that read-out and setting: with TCGGAGCCCAGGTCGACTCTGC the figure was -1.11; with TTGGTCTGCCATCTTCTGGCCC, -0.715.
With TTGTCCATATGGAGATCCCAGG, the sensor-assay potency score (higher = more potent) was -1.39.
Still for that read-out and setting: with TACACCGCCACCACGTCGTAGC the figure was -0.286; with TAGAGCTTGTCCCGTGCCTTGA, -0.615.

Another experiment deals with PDP1. Described as above. The note with it: shRNA.
TATTATAGTAGTATCTTTTTAA had a sensor-assay potency score (higher = more potent) of -1.01.
On to ATGATTGTAATGTCATCTCTGT, for which the sensor-assay potency score (higher = more potent) was 0.0872.
In turn, TATTCATTGTCATTCAACTGGT registered a sensor-assay potency score (higher = more potent) of -0.478.
On to TACAACATGAGAATTGAACTGA, for which the sensor-assay potency score (higher = more potent) turned out to be 1.04.
In turn, TGAAACTGTATTCATTAGCTTT had a sensor-assay potency score (higher = more potent) of -0.926.
The sequence TAGAACTGACATTTTTGCCGTC returned a sensor-assay potency score (higher = more potent) of 0.378.
With TTGTCATTCAACTGGTCTGGGC, the sensor-assay potency score (higher = more potent) was -1.11.
With TTAGGAGGAATAAACTTGGTAT, the sensor-assay potency score (higher = more potent) was -0.0779.
For TTTAAGGATGCTATTGACTTGT, the sensor-assay potency score (higher = more potent) is 0.228.
TGCATTTTCAATCTCTAGCAAA: the sensor-assay potency score (higher = more potent) is -1.4.
On the same count and under the same terms, in the case of TTGAACTGAACTACAATGATTG it was -0.787; in that of TTTTGAAGGTCAATGCTCCATT, -0.4.

The next experiment addresses PDZD4. Described as above. The note with it: shRNA.
The sequence TGTCCTTGTCCGACTTCTCGGG had a sensor-assay potency score (higher = more potent) of -0.294.
The sequence TTGCAGGCCAAACTTGCGCAGG came in with a sensor-assay potency score (higher = more potent) of -1.4.
Take TTTCAGTTTACGAGCACGCAGC: the sensor-assay potency score (higher = more potent) was -0.95.
Turning to TCATCCAGGAAGTCATCCCGGT, the sensor-assay potency score (higher = more potent) is -0.501.
In the case of TTTGGCTGCAATGCTGTTGGGA, the sensor-assay potency score (higher = more potent) is -0.7.
With TTGATCTCCAGGAGCTCACGGT, the sensor-assay potency score (higher = more potent) is -0.853.
In the case of TTTTATACAGCTCCACCTCCTC, the sensor-assay potency score (higher = more potent) was -1.13.
TCGTCGGTCGTCATACCGCTGC showed a sensor-assay potency score (higher = more potent) of -0.818.
Consider TTCACTTTCCACTCCATGCGCG, for which the sensor-assay potency score (higher = more potent) is -0.515.
Same read-out and setting: in the case of TCGTCGTCGGTCGTCATACCGC it was -1.57.
The same measure, in the same setting: in the case of TCACTTTGTACTGCTCCTCCGG it was -0.937; in that of TACACCGTTAATCTGGATGATG, -1.18.
